Measurements from PubChem BioAssay AID2507 (National Center for Advancing Translational Sciences (NCATS), 2010).
Inconclusive results are not listed. The source made the active and inactive calls. Calls follow the shape of the dose curve; as a rule, active = well fitted inhibition curve with a large enough effect; inconclusive = small, poorly fitted or top-dose-only effect, or effect the other way; inactive = flat fitted curve, though single readings scatter.

Assay: Secondary Assay for General miRNAs Modulators and/or Inhibitors/Activators of miR-21: miR-30 Firefly Luciferase Assay
Settings: HeLa miR-30 FLuc reporter, luminescence, 48 h; series mostly up to 38.3 µM
Excerpt: MLSCN Grant: 1 R21 NS059478-01 Assay Provider: Qihong Huang, The Wistar Institute NCGC Assay Overview: MicroRNAs (miRNAs) are endogenously encoded small (~20-25 nucleotides), nonprotein-coding RNAs that are involved in post-transcriptional repression of target messenger RNAs (mRNAs) (Le and Hannon, 2004). Estimated to be involved in the regulation of 30% of all protein-coding mRNAs (Filipowicz et al., 2008), miRNAs play a significant role in many biological processes including cellular differentiation and tissue development (Ghildiyal and Zamore, 2009). […] Compounds active in the miR-21 FLuc assay were clustered using Leadscope and active chemical series were prioritized based on chemical properties, potential for medicinal chemistry optimization, and SAR. Within each chemical series, representative compounds were re-acquired to test for activity in a secondary assay based on the quality of their CRC, efficacy, and potency. The secondary assay to determine if compounds active in the miR-21 FLuc assay were potentially specific for miR-21 and were not general modulators of the miRNA pathway was another cell-based FLuc reporter gene assay, this time targeting miR-30. Compounds found active in both the miR-21 FLuc and miR-30 FLuc assays are not considered miR-21 specific compounds, and may be general miRNA modulators.
NCGC Assay Protocol Summary: Reagents: HeLa cells stably expressing firefly luciferase (FLuc) under the control of a CMV promoter (upstream) and a miR-30 binding sequence directly downstream of the gene. These cells also stably express miR-30. Control compounds used were compound C3 (provided by collaborator), N6-phenyladenosine (MP Biomedicals, 0215379625), and DMSO. Assay Summary: 6uL of HeLa miR-30-FLuc cells in assay buffer (DMEM, Invitrogen #21063-029; 10% FBS, HyClone #SH30071.03) were dispensed at 1000cells/well (1.7 x 10^5 cells/mL) into Greiner solid-white TC-treated 1536-well plates using a Multidrop Combi (Thermo Fisher Scientific). Plates were incubated for one hour at 37 degree Celsius, 95% humidity, 5% CO2. These assay plates were then treated with 23nL of compound or DMSO using a Kalypsys pin tool, which allows for delivery of a 24-point titration of each compound to the assay plate, with a final compound concentration ranging from approximately 40uM to 5pM. Assay plates were then incubated for 48 hours. After incubation, plates were allowed to come to RT for one hour prior to delivery of 3uL of 3X luciferase detection reagent. After a 15 minute incubation to allow for cell lysis, luciferase activity was measured using a ViewLux CCD imager (PerkinElmer), with an average exposure time of 2-12 seconds. Keywords: NIH Roadmap, MLPCN, MLSMR, qHTS, miR-21, miR-30, microRNA, firefly luciferase, FLuc.

Potency, inactive:
CCS(=O)(=O)n1nc(-c2ccccc2)nc1NCc1ccco1, COc1ccccc1NC(=O)C/C(C)=N/NC(=O)c1ccccn1, Nc1c(-c2nc(-c3ccncc3)no2)nnn1CC(=O)Nc1ccccc1, O=C(CSc1nnc(-c2ccncc2)o1)Nc1nncs1, COc1ccc(-n2nnc(-c3nc(-c4cccs4)no3)c2N)cc1OC, CCCn1c(=O)c2sccc2n2c(CCCC(=O)Nc3ccc(Oc4ccc(Cl)cc4)cc3)nnc12, Cc1ccc(NC(=O)Cn2nnc(-c3nc(-c4ccc(Cl)cc4)no3)c2N)cc1C, CCC(Oc1ccccc1F)C(=O)N1CCC(c2nc3ccccc3s2)CC1 (stereo not given)

Potency, active:
Cc1cccc(-n2nnc(-c3nc(-c4cccs4)no3)c2N)c1 0.798 µM, CCc1ccc(-n2nnc(-c3nc(-c4cccs4)no3)c2N)cc1 1.42 µM, COc1ccc(OCC(=O)Nc2cc(-c3nc4ccccc4s3)ccc2C)cc1 4.49 µM, Cc1cc(C)cc(NC(=O)CSc2nnc(-c3ccccc3C)o2)c1 11.3 µM, Cc1cc(SCC(=O)Nc2nsc(-c3ccc(C(C)(C)C)cc3)n2)nc2ccccc12 2 µM, CCc1nonc1NC(=O)c1oc2ccc(C)cc2c1C 4.49 µM, Cc1cccc(-n2nnc(-c3nc(-c4cccs4)no3)c2N)c1C 0.159 µM, COc1ccc(-c2nnc(SCC(=O)Nc3cccc(F)c3)s2)cc1 8.95 µM, Nc1c(-c2nc(-c3ccccc3Cl)no2)nnn1-c1ccccc1F 0.4 µM, CN(C)c1ccc(CNc2nc(-c3ccco3)nn2S(C)(=O)=O)cc1 2.83 µM, O=S(=O)(c1ccc(F)cc1)n1ccc(-c2cnc(-c3ccccc3)s2)n1 6.34 µM, CCc1nonc1NC(=O)c1oc2ccccc2c1C 12.6 µM, CC(=O)Nc1nc2c(C)cc(NC(=O)C3CCCCC3)cc2s1 1.26 µM, NC(=O)c1ccccc1NC(=O)c1ccc(-c2ccc(Br)cc2)o1 1.13 µM, Cc1c(-c2nnc(SCC(=O)Nc3ccccc3F)o2)nnn1-c1ccc(F)cc1 4 µM, N#Cc1cc2cc3c(cc2nc1SCC(=O)N1CCOCC1)OCO3 0.798 µM, O=C(CSc1nnc(-c2ccc(O)cc2)o1)Nc1ccccc1Br 1.13 µM, COc1ccc(C(=O)Nc2nnc(C(C)C)s2)cc1OC 7.98 µM, Cc1nnc(SCc2nc(N)nc(Nc3ccccc3)n2)s1 22.5 µM, COc1ccccc1C(=O)n1nc(-c2ccco2)nc1NCc1ccc(Cl)cc1 7.98 µM, COc1cccc(-n2nnc(-c3nc(-c4cccs4)no3)c2N)c1 0.634 µM, Cc1cccc(-c2nnc(SCC(=O)Nc3ccc(C)c(C)c3)o2)c1 3.18 µM, Cc1ccc(-c2nsc(SCC(=O)Nc3ccc4c(c3)OCO4)n2)cc1 11.3 µM, O=C(CSc1nnc(-c2ccccn2)o1)Nc1cccc(Cl)c1 1.13 µM, Cc1ccccc1Nc1nc(N)nc(CN(C)c2ccccc2)n1 12.6 µM, Nc1c(-c2nc(-c3cccs3)no2)nnn1-c1cccc(F)c1 0.283 µM, CS(=O)(=O)n1nc(-c2ccc(Cl)cc2)nc1SCc1ccccc1 10 µM, Cn1c(=O)[nH]c2cc(-c3noc(-c4ccc(F)cc4)n3)ccc21 2.52 µM, Cc1ccc(CNc2nc(-c3ccco3)nn2S(C)(=O)=O)cc1 2.83 µM, COCC(=O)Nc1c(C(=O)Nc2ccc3c(c2)OCCO3)oc2ccccc12 0.634 µM, Cc1ccc(Nc2ncnc(N)n2)cc1C 10 µM, COc1cccc(NC(=O)CSc2nnc(-c3cccs3)o2)c1 5.65 µM
